Bioassay records (PubChem)
miR-122 inh: activators of miR-122 sensor in Huh7 cells; activation, % at 12.5 µM; 340,000 tested, 0.14% active; AID 623901; Huh7 psiCHECK-miR122 Renilla luciferase sensor, 48 h;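 active means mean activation of 30% or more, with every replicate also reaching 30%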;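 further: 0% = median of neutral control wells and 100% = median of positive control wells; higher luciferase signal means stronger suppression of miR-122 activity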
* = called active by the depositor. This excerpt belongs to a sample that is enriched for hits.

SMILES	miR-122 inh
COc1cccc(C2NC(=S)NC(C)=C2C(=O)c2ccccc2)c1OC (centres undefined)	-147.1
C[C@@H]1CN([C@@H](C)CO)C(=O)c2cc(C#CCC3CCCC3)cnc2O[C@@H]1CN(C)Cc1ccccn1	-1.7
O=C(COC(=O)c1ccccc1C(=O)c1ccc(Cl)c([N+](=O)[O-])c1)NC1CCCCCC1	63.3*
C[C@@H]1CN([C@H](C)CO)C(=O)c2cc(C#CC3(O)CCCC3)cnc2O[C@@H]1CN(C)C(=O)Cc1ccccc1	1.6
COCC#Cc1cnc2c(c1)C(=O)N([C@@H](C)CO)C[C@@H](C)[C@H](CN(C)C(=O)Nc1ccc(OC)cc1)O2	1.6
CCCN(C)C[C@H]1Oc2ncc(C#CC3CCCCC3)cc2C(=O)N([C@H](C)CO)C[C@H]1C	2.8
C[C@@H]1CN([C@@H](C)CO)S(=O)(=O)c2ccc(-c3ccccc3)cc2O[C@H]1CN(C)Cc1ccccc1C(=O)O	-5.0
C[C@@H]1CN([C@H](C)CO)S(=O)(=O)c2ccc(C#Cc3ccncc3)cc2O[C@@H]1CN(C)C(=O)c1ccncc1	15.4
CC(=O)N1[C@H](CNC(=O)CN(C)C)[C@@H](c2ccc(C3=CCCCC3)cc2)[C@@H]1CO	-291.7
CN(C)CC(=O)N1CCCCN2[C@@H](CO)[C@@H](c3ccc(/C=C/c4ccccc4)cc3)[C@@H]2C1	32.1*
CCC(=O)N(C)C[C@@H]1Oc2ncc(C#Cc3ccc(OC)cc3)cc2C(=O)N([C@@H](C)CO)C[C@H]1C	-1.9
COc1cccc(-c2ccc3c(c2)O[C@H](CN(C)C(=O)C2CCCCC2)[C@H](C)CN([C@H](C)CO)S3(=O)=O)c1	-15.4
C[C@@H]1CN([C@@H](C)CO)C(=O)c2cc(-c3ccc(F)cc3)cnc2O[C@@H]1CN(C)Cc1cccnc1	-50.7
COc1ccc(NC(=O)N(C)C[C@@H]2Oc3ncc(C4=CCCC4)cc3C(=O)N([C@@H](C)CO)C[C@@H]2C)cc1	2.0
CCCC#Cc1cnc2c(c1)C(=O)N([C@H](C)CO)C[C@H](C)[C@@H](CN(C)C(=O)C1CC1)O2	-9.9
C[C@H](CO)N1C[C@H](C)[C@H](CN(C)C(=O)Cc2ccncc2)Oc2ncc(C#CCN(C)C)cc2C1=O	-6.0
C/C=C/c1ccc2c(c1)O[C@@H](CN(C)Cc1ccccc1F)[C@H](C)CN([C@@H](C)CO)S2(=O)=O	0.5
C[C@@H]1CN([C@@H](C)CO)C(=O)Cc2cc(NC(=O)c3ccncc3)ccc2O[C@H]1CN(C)Cc1ccc(-c2ccccc2)cc1	31.5*
Cc1ccc(-c2ccc3c(c2)O[C@H](CN(C)Cc2cncnc2)[C@H](C)CN([C@@H](C)CO)S3(=O)=O)cc1	57.1*
C[C@H]1CN([C@@H](C)CO)S(=O)(=O)c2ccc(C#Cc3ccccc3)cc2O[C@@H]1CN(C)C(=O)Nc1ccccc1	-28.8
Nc1ccc(Oc2ccc(Br)cc2)cc1	35.3*
C[C@@H]1CN([C@H](C)CO)C(=O)c2cc(C#CCc3ccccc3)cnc2O[C@@H]1CN(C)Cc1ccccn1	7.4
C[C@H]1CN([C@@H](C)CO)S(=O)(=O)c2ccc(-c3ccc(C(=O)N(C)C)cc3)cc2O[C@@H]1CN(C)C	1.6
COc1ccc(NC(=O)c2cccc(S(=O)(=O)Nc3ccc(Br)cc3)c2)cn1	-102.6
C[C@H]1CN([C@@H](C)CO)S(=O)(=O)c2ccc(-c3cccnc3)cc2O[C@@H]1CN(C)Cc1ccccn1	-2.4
SMILES	miR-122 inh
CC(C)CC#Cc1cnc2c(c1)C(=O)N([C@H](C)CO)C[C@@H](C)[C@@H](CN(C)C(=O)Nc1ccccc1F)O2	-0.7
C[C@H]1CN([C@@H](C)CO)C(=O)c2cc(-c3cccnc3)cnc2O[C@@H]1CN(C)C(=O)Nc1ccc(F)cc1	8.6
C[C@@H]1CN([C@H](C)CO)C(=O)c2cc(/C=C/c3ccccc3)cnc2O[C@@H]1CN(C)S(=O)(=O)c1ccc(F)cc1	8.0
COc1ccc(NC(=O)/C(Cl)=C(/Cl)S(=O)(=O)Cc2ccccc2)cn1	32.3*
COCC#Cc1ccc2c(c1)O[C@@H](CN(C)C(=O)C1CCOCC1)[C@@H](C)CN([C@@H](C)CO)S2(=O)=O	1.8
COc1cccc(-c2ccc3c(c2)O[C@@H](CN(C)C(=O)C2CCCCC2)[C@H](C)CN([C@@H](C)CO)S3(=O)=O)c1	-18.6
N#C/C(=C\c1ccc(N2CCOCC2)o1)C(=O)NCC1CCCO1 (centres undefined)	36.1*
O=S(=O)(Nc1ccccc1)c1ccc(Oc2ncc(C(F)(F)F)cc2Cl)cc1	-94.2
CO[C@@H]1CN(C)C(=O)c2cc(NC(=O)c3ccc(F)cc3)ccc2OC[C@@H](C)N(C)C[C@H]1C	-3.1
C/C=C/c1ccc2c(c1)O[C@@H](CN(C)S(=O)(=O)c1ccccc1OC)[C@H](C)CN([C@@H](C)CO)S2(=O)=O	-3.2
CO[C@@H]1CN(C)C(=O)c2ccc(NC(C)=O)cc2OC[C@@H](C)N(C(=O)c2ccccc2F)C[C@H]1C	35.2*
Cc1cc(C)cc(OCC(O)CN2CCC(CN3C(=O)c4cccc5cccc(c45)C3=O)CC2)c1 (centres undefined)	67.0*
C[C@@H]1CN([C@H](C)CO)C(=O)c2cc(/C=C/c3ccccc3)cnc2O[C@H]1CN(C)C(=O)c1ccncc1	4.5
N#Cc1cccc(NC(=O)Nc2cccs2)c1	35.8*
C[C@H]1CN([C@@H](C)CO)C(=O)c2cccc(NC(=O)Nc3ccc4c(c3)OCO4)c2O[C@@H]1CN(C)CC1CCCCC1	-97.1
CCCC#Cc1ccc2c(c1)O[C@H](CN(C)C(=O)c1ccncc1)[C@H](C)CN([C@@H](C)CO)S2(=O)=O	31.5*
C[C@H](O)C#Cc1ccc2c(c1)O[C@@H](CN(C)Cc1cccnc1)[C@@H](C)CN([C@H](C)CO)S2(=O)=O	2.8
C[C@@H]1CN([C@@H](C)CO)S(=O)(=O)c2ccc(-c3ccccc3)cc2O[C@H]1CN(C)C(=O)CN(C)C	3.9
C[C@H]1CN([C@@H](C)CO)C(=O)c2cc(C#Cc3ccccc3F)cnc2O[C@@H]1CN(C)S(=O)(=O)c1ccccc1	2.2
CCCC(=O)OCCNc1cc(Sc2nccn2C)c2nonc2c1[N+](=O)[O-]	61.6*
COCC(=O)Nc1ccc2c(c1)C(=O)N(C)C[C@@H](OC)[C@H](C)CN(C(=O)COC)[C@H](C)CO2	-1.9
CC(C)CC#Cc1ccc2c(c1)O[C@@H](CN(C)C(=O)NC1CCCC1)[C@@H](C)CN([C@@H](C)CO)S2(=O)=O	-13.6
CCCN(C)C[C@@H]1Oc2cc(C#Cc3ccccc3F)ccc2S(=O)(=O)N([C@H](C)CO)C[C@@H]1C	6.1
CCN(CC)c1ccc(/C=N/NC(=O)c2ccoc2C)c(O)c1	49.7*
CCS(=O)(=O)Nc1ccc2c(c1)C(=O)N(C)C[C@H](OC)[C@H](C)CN[C@@H](C)CO2	-0.8
SMILES	miR-122 inh
C[C@@H]1CN([C@@H](C)CO)C(=O)c2cccc(NS(=O)(=O)c3ccccc3)c2O[C@@H]1CN(C)Cc1ccc(C(=O)Nc2ccccc2N)cc1	-180.9
C[C@H](CO)N1C[C@H](C)[C@@H](CN(C)C(=O)C2CCCCC2)Oc2ncc(C#CCc3ccccc3)cc2C1=O	-36.4
COCC(=O)N(C)C[C@@H]1Oc2cc(-c3ccccc3)ccc2S(=O)(=O)N([C@H](C)CO)C[C@@H]1C	6.0
CC(=O)N(C)C[C@@H]1Oc2cc(C#CC3(O)CCCC3)ccc2S(=O)(=O)N([C@@H](C)CO)C[C@@H]1C	10.0
C[C@H](CO)N1C[C@H](C)[C@@H](CN(C)Cc2ccccn2)Oc2ncc(-c3ccc(F)cc3)cc2C1=O	0.4
CN1C(=O)c2cc(NC(=O)Cc3ccccc3)ccc2OC[C@@H]2O[C@@H](CC(=O)NCc3ccc(Cl)cc3)CC[C@@H]21	-233.3
